Bioassay records (PubChem BioAssay)
Glyco luc inh = blocks N-linked glycosylation in D54 reporter cells. D54 ERlucT glycosylation luciferase reporter, 24 h; percent of 100 nM tunicamycin response. reporter increase, % at 12.5 µM. hit rate 0.23% among 360,000;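 active = mean luciferase reporter signal, scaled so untreated is 0 and the glycosylation-blocking control 100, at or above a set limit in every replicate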;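 also: luciferase carries N-glycosylation sites so blocking glycosylation raises the light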
NSD2 inh = NSD2 (human) methyltransferase inhibition. O96028. NSD2 peptide methylation, AlphaScreen, 120 min. inhibition, % at 12.5 µM. hit rate 0.54% among 310,000. AID 743445
Vif inh = inhibitors of HIV Vif; HEK293T cells, Vif self-association by quenched fluorescence, imaging, 24 h; inhibition, % at 7.49 µM; hit rate 0.35% among 340,000; in the data active = inhibition above about 50%, passing the limit was not always enough
DSG3 Ab inh = blocks pemphigus antibody binding to human desmoglein-3 | binding (percent of control), % at 10 µM | P32926 | hit rate 0.48% among 310,000 | DSG3-coupled beads, scFv-anti-DSG3-GFP binding, flow cytometry; stronger effect = lower value | AID 588358;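 active = binding more than 3 SD below its plate's average and above zero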
ATG4B inh = inhibitors of human ATG4B cysteine protease. Q9Y4P1. ATG4B cleavage of LC3-PLA2, NBD-HPC fluorescence, 1 h. inhibition, % at 8.33 µM. hit rate 0.51% among 340,000. AID 504462; in the data active = inhibition above about 40%
Target sequence (Q9Y4P1 whole entry, looked up): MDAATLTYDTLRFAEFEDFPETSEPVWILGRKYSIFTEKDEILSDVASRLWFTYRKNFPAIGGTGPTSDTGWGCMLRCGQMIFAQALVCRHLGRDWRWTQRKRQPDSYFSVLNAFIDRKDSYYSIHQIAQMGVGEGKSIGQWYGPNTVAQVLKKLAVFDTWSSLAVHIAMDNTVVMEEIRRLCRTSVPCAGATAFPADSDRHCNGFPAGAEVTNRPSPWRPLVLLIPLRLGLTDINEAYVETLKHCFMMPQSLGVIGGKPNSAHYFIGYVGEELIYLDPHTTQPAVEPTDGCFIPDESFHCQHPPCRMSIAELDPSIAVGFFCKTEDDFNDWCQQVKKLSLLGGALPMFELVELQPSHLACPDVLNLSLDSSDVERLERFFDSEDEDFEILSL
CaV13 FRET inh = Primary screen for inhibitors of IQ motif and Ca2+-dependent inactivation inhibitor domain binding in CACNA1D, Förster resonance energy transfer in living cells, … | hit rate 0.098% among 340,000 | inhibition, % at 12.3 µM | HEK cells, CFP/YFP FRET ICDI-IQ, plate reader, 10 min; percent FRET-ratio fall versus neutral wells;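 active = mean replicate inhibition of at least 30% and at least 1% of replicates passing that level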
ATG4B confirm = confirmation of human ATG4B inhibitors | shares compounds with ATG4B inh | ATG4B protease fluorescent substrate cleavage assay | inhibition, % at 8.33 µM | hit rate 92% among 320 | AID 504757; in the data active = inhibition above about 39%
PLA2 counter = inhibits human PLA2, flagging false ATG4B inhibitors | shares compounds with ATG4B inh | purified PLA2, NBD-C6-HPC fluorescence, 45 min | inhibition, % at 8.33 µM | hit rate 66% among 1,600 | AID 588402
Target sequence (P04054 whole entry, looked up): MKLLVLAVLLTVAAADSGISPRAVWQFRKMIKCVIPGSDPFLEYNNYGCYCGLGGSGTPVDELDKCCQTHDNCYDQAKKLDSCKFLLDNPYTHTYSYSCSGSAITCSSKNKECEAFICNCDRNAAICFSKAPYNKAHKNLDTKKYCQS
Large screens that a line does not name were inactive (follow-up assays come after a bar, where shown). Only some compounds are listed: those with a hit (about 1.9% of all), similar ones and a draw of the others. Rule as the data show it, unless noted: active = inhibition above about 50%; inactive = the rest.

CCCCNc1nc(N)nc(-c2cc(Cl)ccc2O)n1	ATG4B inh 46 (no result: Vif inh) | PLA2 counter 50
c1ccc(-c2ccc(-c3cnc4n3CCCCC4)cc2)cc1	ATG4B inh 52 (no result: CaV13 FRET inh) | PLA2 counter 59
Cc1cc(=O)oc2cc(OCC(=O)Nc3cccc(S(=O)(=O)N(C)C)c3)ccc12	ATG4B inh 40 | PLA2 counter inactive
COc1ccc2c(c1)[C@@H]1[C@H](CO2)[C@H](c2ccccc2)[C@]2(C)C(=O)Nc3ccc(C)cc3C(=O)N12	Glyco luc inh 34, ATG4B inh 46 (no result: NSD2 inh, CaV13 FRET inh) | PLA2 counter 71
O=C(CCCn1c(=S)[nH]c2cc3c(cc2c1=O)OCO3)N1CCN(c2ccccc2F)CC1	ATG4B inh 51 | PLA2 counter 54
Oc1cccc(/C=N/N(Cc2ccccc2)c2ccccc2)c1	none
COc1ccc(N2CCN(C(=O)c3ccc(SC)cc3OC)CC2)cc1	none
Cc1cc(NC(=O)C(C)SCC(=O)Nc2cc(C(F)(F)F)ccc2N2CCCCC2)no1 (stereo not drawn)	none
COCCNC(=O)/C(C#N)=C/c1c(N2CCN(c3ccccc3)CC2)nc2c(C)cccn2c1=O	ATG4B inh 40 | ATG4B confirm 65 | PLA2 counter inactive
CCCOc1ccc2ccccc2c1/C=C1\SC(=O)NC1=O	none (no result: ATG4B inh) | PLA2 counter inactive
CC(=O)Nc1ccc(NC(=O)C(C)OC(=O)c2ccccc2NS(=O)(=O)c2cccs2)cc1 (stereo not drawn)	none
COC(=O)c1cc(=O)n(CCc2ccc(OC)cc2)c(=Nc2ccc(F)c(Cl)c2)s1	none (no result: NSD2 inh)
CC(/C=C1\SC(=S)N(c2ccc(C(=O)O)cc2)C1=O)=C\c1ccccc1	ATG4B inh 52 (no result: NSD2 inh) | ATG4B confirm 44 | PLA2 counter inactive
S=C(Nc1ccccc1Oc1ccccc1)Nc1cccc(Cl)c1Cl	ATG4B inh 88 | PLA2 counter 95
Fc1ccc(NC(=S)Nc2ccccc2OC(F)F)cc1Cl	ATG4B inh 48 (no result: DSG3 Ab inh) | PLA2 counter 59
C/C(CC(=O)Nc1ccccc1-c1ccccc1)=N\NC(=O)COc1ccc(C)cc1Br	ATG4B inh 72 | PLA2 counter 78
O=C(O)c1cccc(-n2cccc2/C=C2\SC(=O)N(Cc3ccccc3F)C2=O)c1	ATG4B inh 40 | PLA2 counter 57
COCCNC(=O)/C(C#N)=C/c1ccc(C(=O)O)cc1	none
O=C(Nc1nc(-c2ccccc2)cs1)c1ccccc1NS(=O)(=O)c1ccc(F)cc1	ATG4B inh 54 | PLA2 counter 62
CC(C)Sc1nnc(NC(=O)c2ccco2)s1	none
Cc1sc(-n2c(C)cc(/C=C3\SC(=S)NC3=O)c2C)c(C#N)c1C	ATG4B inh 81 | PLA2 counter 74
CNC(=O)c1ccc(-c2ccc(OC)cc2)s1	none
Cc1nc(N2CCN(C(=O)c3ccco3)CC2)c2c3c(sc2n1)CCCC3	ATG4B inh 68 | PLA2 counter 67
O=C(O)c1ccc(-c2ccc(/C=c3/sc4nc5ccccc5n4c3=O)o2)cc1Cl	ATG4B inh 50 (no result: NSD2 inh) | ATG4B confirm 82 | PLA2 counter inactive
Cc1ccccc1C(=O)NC(=S)Nc1ccc(Cc2ccncc2)cc1	ATG4B inh 46 | PLA2 counter inactive
CC1CCN(C(C)C(=O)Nc2ccccc2-c2ccccc2)CC1 (stereo not drawn)	ATG4B inh 43 | PLA2 counter 53
COc1ccccc1C(=O)Nc1ccc(S(=O)(=O)N2CCCCC2c2cccnc2)cc1 (stereo not drawn)	none
Cc1ccc(Cn2c(CCNc3nc(-c4ccc(Cl)c([N+](=O)[O-])c4)cs3)nc3cc(C(=O)NCCCO)ccc32)cc1	none (no result: NSD2 inh, Vif inh)
COc1ccc(Cl)cc1NC(=O)c1c(-c2ccccc2)noc1C	none (no result: CaV13 FRET inh)
NC(=O)c1ccc(N2CCCCCC2)c([N+](=O)[O-])c1	ATG4B inh 68 | PLA2 counter 70
COc1ccc(N2C(=S)NC3c4cc(Cl)ccc4OC2(C)C3C(=O)N(C)C)cc1 (stereo not drawn)	none
CCN(CC)S(=O)(=O)c1ccc(N2CCN(c3ccccc3OC)CC2)c(N)c1	none
Cc1ccc(NC(=S)NNc2ccc([N+](=O)[O-])cc2S(=O)(=O)Nc2ccccc2C(=O)O)cc1C	ATG4B inh 74 | PLA2 counter 71
N#Cc1ccc(CSC2=NCCN2)cc1	none
O=C(c1ccc2c(=O)n(Cc3ccc4c(c3)OCO4)c(=S)[nH]c2c1)N1CCCCC1	ATG4B inh 55 (no result: Vif inh) | PLA2 counter inactive
CC1CCCCC1NCC(=O)Nc1ccccc1-c1ccccc1 (stereo not drawn)	ATG4B inh 48 | PLA2 counter 53
Clc1cccc(Cl)c1CSc1nnc(-c2sccc2-n2cccc2)o1	ATG4B inh 53 (no result: DSG3 Ab inh) | PLA2 counter 65
CSCCCN1CCCC(CO)(Cc2ccccc2F)C1 (stereo not drawn)	none
Cc1ccc(Cl)c(NC(=O)COC(=O)C2CCC2)c1Cl	none
CC1(C)Cc2c(C#N)c(N)n(-c3ccccc3)c(=S)c2CO1	none
CCCCNC(=O)c1sc(=S)n2c1[nH]c(=O)c1ccccc12	ATG4B inh 45 | PLA2 counter inactive
CC1(C)CCCN(C(=O)c2ccc3c(c2NCCO)C(=O)c2ccccc2C3=O)C1	ATG4B inh 68 | PLA2 counter 63
O=C(O)c1ccccc1NS(=O)(=O)c1ccc(N/N=C/c2cccc(O)c2O)c([N+](=O)[O-])c1	ATG4B inh 51 | PLA2 counter 53
Cc1ccc2nc(/C(C#N)=C/c3ccccc3C(=O)O)[nH]c2c1	none
O=C(CCCn1c(=S)[nH]c2cc3c(cc2c1=O)OCO3)N1CCN(c2ccc(F)cc2)CC1	ATG4B inh 56 | ATG4B confirm 59 | PLA2 counter inactive
COc1ccc(OC)c(-c2csc(N(Cc3ccco3)C(=O)c3cccs3)n2)c1	ATG4B inh 57 (no result: DSG3 Ab inh) | PLA2 counter 72
CCCCC[C@@H]1C=C(C(=O)O)[C@H](c2ccc3c(c2)OCO3)N1S(=O)(=O)c1ccc(C)cc1	ATG4B inh 50 (no result: NSD2 inh) | PLA2 counter 57
CC(C)(C)NC(=O)C(c1ccc(Cl)cc1)N(Cc1ccco1)C(=O)CCl (stereo not drawn)	none
O=[N+]([O-])c1ccc(NN=Cc2ccccc2)nc1	none (no result: DSG3 Ab inh)
CSc1ccccc1OCc1cc(C(=O)N2CCc3sccc3C2)no1	ATG4B inh 72 | PLA2 counter 78
COc1cc(NC(C)=O)c2ncccc2c1NC(C)=O	none
CC1(C)Cc2c(c(-c3ccccc3)[nH]c(=O)c2C#N)CS1	none (no result: CaV13 FRET inh)
CC(C)c1ccc2nc3sc(C(=O)N4CCc5ccccc5C4)c(N)c3cc2c1	ATG4B inh 52 | ATG4B confirm 54 | PLA2 counter inactive
